Source: the supplement of paper PMC10849652
About 8,800 targets were measured; listed, in parts, are those with a hit and a random draw of the rest. About 0.5% of all pairs of compound and target were hits. A number with no mark means an inactive call.

Experiments:
Experiment in all cases: log2 fold change, soluble protein after heating vs DMSO (PISA); higher = thermal stabilisation; K562 lysate, 10 uM; active = over 0.2 and 3.5 SD of the protein, either way, in both replicates (recomputed)
[1] = compound: C#Cc1cccc(Nc2ncnc3cc(OCCOC)c(OCCOC)cc23)c1 [erlotinib]
Method in brief: (§1)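 Following dounce homogenisation of K562 pellets in PBS pH 7.4 with 1 mM MgCl2, crude extract at 1 mg/mL protein was incubated for 30 min with 10 μM compound. Aliquots were then heated for 3 min over 48°C-58°C and pooled, NP-40 was added to 0.5% at 4°C, and soluble protein was recovered as the supernatant at 21,000xg for 90 min. Channel-sum-equalised TMTpro 16plex LC-MS/MS quantified this protein. Each value, from duplicates, is a log-two fold change in thermal stability relative to solvent controls.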

[2] = compound: C/C(=N\NC(=O)C1=CC(=CC=C1)S(=O)(=O)N2CCOCC2)/C3=C(C=CC(=C3)Cl)O
Method in brief: as §1

[3] = compound: C1=CC(=CC=C1C2=NC3=C(N2)C=C(C=C3)C(=O)N)OC4=CC=C(C=C4)Cl
Method in brief: as §1

[4] = compound: C1=CC2=C(C=CC(=C2)/C=C\3/C(=O)NC(=NCC4=CC=CS4)S3)N=C1
Method in brief: as §1

[5] = compound: C1=CC2=NC=CN=C2C=C1/C=C/3\C(=O)NC(=O)S3
Method in brief: as §1

[6] = compound: C1=CC=C(C=C1)C2=NC(=C(N2)C3=CC=NC=C3)C4=CC(=C(C=C4)Cl)O
Method in brief: as §1

[7] = compound: C1=CC=C2C(=C1)C3=NNC4=CC=CC(=C43)C2=O
Method in brief: as §1

[8] = compound: C1CCN(C1)C(=O)NC2=CC=CC(=C2)NC3=NC=C(C(=N3)NCCC4=CN=CN4)Br
Method in brief: as §1

[9] = compound: C1CN(CCC1(CC2=CC=C(C=C2)Cl)N)C3=NC=NC4=C3C=CN4
Method in brief: as §1

[10] = compound: C1COCCN1CCN2C3=CC=CC=C3N=C2NC(=O)C4=CC(=CC=C4)[N+](=O)[O-] [IRAK-1-4 Inhibitor I]
Method in brief: as §1

[11] = compound: C=CC(=O)N1CCC[C@@H](n2nc(-c3ccc(Oc4ccccc4)cc3)c3c(N)ncnc32)C1 [ibrutinib]
Method in brief: as §1

[12] = compound: CC(=O)c1cnc2ccc(-c3cc(Cl)c(O)c(Cl)c3)nc2c1N[C@H]1CC[C@H](CN(C)C)CC1
Method in brief: as §1

[13] = compound: CC(C)(C)Cn1c(N)nc2ccc(-c3[nH]c(C(C)(C)C)nc3-c3ccc(F)cc3)nc21 [ralimetinib]
Method in brief: as §1

[14] = compound: CC(C)(O)CC(=O)NCCn1ccc2ncnc(Nc3ccc(Oc4cccc(C(F)(F)F)c4)c(Cl)c3)c21
Method in brief: as §1

[15] = compound: CC(C)C1=C2N=C(C=C(N2N=C1)NCC3=CC=CC=C3)NCCCCCCN
Method in brief: as §1

[16] = compound: CC1=C(C(CC(=O)N1)C2=CC=C(C=C2)C(F)(F)F)C(=O)NC3=C(C=C4C(=C3)C=NN4)F
Method in brief: as §1

[17] = compound: CC1=C(C2=C(C=C1)C(=O)C3=CC=CC=C3N2CCCN)C
Method in brief: as §1

[18] = compound: CC1=C(C=C(C=C1)NC(=O)C2=CC(=CC=C2)C(C)(C)C#N)NC3=CC4=C(C=C3)N=CN(C4=O)C
Method in brief: as §1

[19] = compound: CC1=C(C=C(C=C1)NC(=O)C2=CC(=CC=C2)N(C)C)NC(=O)C3=CC=C(C=C3)O
Method in brief: as §1

[20] = compound: CC1=CC=C(C=C1)SC2=C3C=C(SC3=CN=C2)C(=O)N
Method in brief: as §1

Sequence of UniProt Q9Y5B6 (Q9Y5B6 whole entry, looked up): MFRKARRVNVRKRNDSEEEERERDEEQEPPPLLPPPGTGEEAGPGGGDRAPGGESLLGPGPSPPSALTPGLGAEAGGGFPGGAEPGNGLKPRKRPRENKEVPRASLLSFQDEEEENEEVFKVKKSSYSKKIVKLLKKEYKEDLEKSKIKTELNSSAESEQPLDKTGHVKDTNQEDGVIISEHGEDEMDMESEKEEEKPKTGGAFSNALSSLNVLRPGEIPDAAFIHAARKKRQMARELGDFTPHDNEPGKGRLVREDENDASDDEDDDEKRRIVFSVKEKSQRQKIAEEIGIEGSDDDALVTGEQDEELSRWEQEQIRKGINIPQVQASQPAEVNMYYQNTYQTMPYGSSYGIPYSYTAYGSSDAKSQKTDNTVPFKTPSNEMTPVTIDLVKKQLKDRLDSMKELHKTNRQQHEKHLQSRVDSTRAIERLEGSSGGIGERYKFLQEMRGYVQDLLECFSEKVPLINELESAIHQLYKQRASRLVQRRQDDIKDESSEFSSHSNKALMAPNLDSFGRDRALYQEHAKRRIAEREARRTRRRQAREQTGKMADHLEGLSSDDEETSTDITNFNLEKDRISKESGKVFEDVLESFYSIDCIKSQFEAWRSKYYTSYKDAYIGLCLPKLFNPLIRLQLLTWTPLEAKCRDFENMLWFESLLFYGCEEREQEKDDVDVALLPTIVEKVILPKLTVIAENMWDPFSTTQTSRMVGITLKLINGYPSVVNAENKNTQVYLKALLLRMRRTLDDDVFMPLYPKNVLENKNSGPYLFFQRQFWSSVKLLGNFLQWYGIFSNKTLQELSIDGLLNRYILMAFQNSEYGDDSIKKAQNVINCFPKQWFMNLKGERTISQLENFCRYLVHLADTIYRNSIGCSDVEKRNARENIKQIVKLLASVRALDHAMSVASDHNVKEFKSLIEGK
Sequence of UniProt Q8IVI9 (Q8IVI9 whole entry, looked up): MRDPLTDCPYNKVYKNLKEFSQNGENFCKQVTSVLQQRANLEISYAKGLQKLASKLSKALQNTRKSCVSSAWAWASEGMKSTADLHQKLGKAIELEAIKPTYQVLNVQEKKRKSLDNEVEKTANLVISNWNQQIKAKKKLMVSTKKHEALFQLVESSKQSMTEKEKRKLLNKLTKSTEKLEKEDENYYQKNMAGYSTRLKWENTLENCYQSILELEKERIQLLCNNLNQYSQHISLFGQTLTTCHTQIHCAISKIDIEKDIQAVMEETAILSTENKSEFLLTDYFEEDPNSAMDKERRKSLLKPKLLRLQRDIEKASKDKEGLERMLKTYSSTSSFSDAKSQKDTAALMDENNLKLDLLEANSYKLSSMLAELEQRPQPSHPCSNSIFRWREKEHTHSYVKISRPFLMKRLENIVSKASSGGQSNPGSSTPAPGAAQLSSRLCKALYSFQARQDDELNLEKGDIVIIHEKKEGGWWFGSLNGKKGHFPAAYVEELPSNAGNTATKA
Sequence of UniProt P03886 (P03886 whole entry, looked up): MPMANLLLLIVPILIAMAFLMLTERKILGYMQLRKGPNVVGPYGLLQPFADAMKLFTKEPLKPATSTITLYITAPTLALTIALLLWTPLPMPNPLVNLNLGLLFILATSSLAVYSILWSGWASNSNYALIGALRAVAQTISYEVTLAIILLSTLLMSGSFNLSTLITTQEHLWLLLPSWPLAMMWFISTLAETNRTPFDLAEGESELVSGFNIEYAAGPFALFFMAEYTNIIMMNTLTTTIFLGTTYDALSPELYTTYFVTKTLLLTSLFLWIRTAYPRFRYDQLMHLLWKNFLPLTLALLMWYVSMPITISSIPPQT
Sequence of UniProt Q96IY1 (Q96IY1 whole entry, looked up): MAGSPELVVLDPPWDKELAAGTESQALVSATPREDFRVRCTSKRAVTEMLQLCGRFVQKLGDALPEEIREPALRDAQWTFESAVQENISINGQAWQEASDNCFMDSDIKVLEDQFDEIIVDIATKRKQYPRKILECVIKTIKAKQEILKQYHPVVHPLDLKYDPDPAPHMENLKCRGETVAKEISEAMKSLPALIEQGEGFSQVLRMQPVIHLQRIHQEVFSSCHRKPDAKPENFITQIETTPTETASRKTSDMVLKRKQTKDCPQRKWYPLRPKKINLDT
Sequence of UniProt Q9NZJ9 (Q9NZJ9 whole entry, looked up): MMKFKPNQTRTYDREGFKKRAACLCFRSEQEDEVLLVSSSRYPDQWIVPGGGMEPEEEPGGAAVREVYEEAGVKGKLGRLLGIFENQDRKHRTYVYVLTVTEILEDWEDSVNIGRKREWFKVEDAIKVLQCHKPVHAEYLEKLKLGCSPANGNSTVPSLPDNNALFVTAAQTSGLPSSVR
Sequence of UniProt P42695 (P42695 whole entry, looked up): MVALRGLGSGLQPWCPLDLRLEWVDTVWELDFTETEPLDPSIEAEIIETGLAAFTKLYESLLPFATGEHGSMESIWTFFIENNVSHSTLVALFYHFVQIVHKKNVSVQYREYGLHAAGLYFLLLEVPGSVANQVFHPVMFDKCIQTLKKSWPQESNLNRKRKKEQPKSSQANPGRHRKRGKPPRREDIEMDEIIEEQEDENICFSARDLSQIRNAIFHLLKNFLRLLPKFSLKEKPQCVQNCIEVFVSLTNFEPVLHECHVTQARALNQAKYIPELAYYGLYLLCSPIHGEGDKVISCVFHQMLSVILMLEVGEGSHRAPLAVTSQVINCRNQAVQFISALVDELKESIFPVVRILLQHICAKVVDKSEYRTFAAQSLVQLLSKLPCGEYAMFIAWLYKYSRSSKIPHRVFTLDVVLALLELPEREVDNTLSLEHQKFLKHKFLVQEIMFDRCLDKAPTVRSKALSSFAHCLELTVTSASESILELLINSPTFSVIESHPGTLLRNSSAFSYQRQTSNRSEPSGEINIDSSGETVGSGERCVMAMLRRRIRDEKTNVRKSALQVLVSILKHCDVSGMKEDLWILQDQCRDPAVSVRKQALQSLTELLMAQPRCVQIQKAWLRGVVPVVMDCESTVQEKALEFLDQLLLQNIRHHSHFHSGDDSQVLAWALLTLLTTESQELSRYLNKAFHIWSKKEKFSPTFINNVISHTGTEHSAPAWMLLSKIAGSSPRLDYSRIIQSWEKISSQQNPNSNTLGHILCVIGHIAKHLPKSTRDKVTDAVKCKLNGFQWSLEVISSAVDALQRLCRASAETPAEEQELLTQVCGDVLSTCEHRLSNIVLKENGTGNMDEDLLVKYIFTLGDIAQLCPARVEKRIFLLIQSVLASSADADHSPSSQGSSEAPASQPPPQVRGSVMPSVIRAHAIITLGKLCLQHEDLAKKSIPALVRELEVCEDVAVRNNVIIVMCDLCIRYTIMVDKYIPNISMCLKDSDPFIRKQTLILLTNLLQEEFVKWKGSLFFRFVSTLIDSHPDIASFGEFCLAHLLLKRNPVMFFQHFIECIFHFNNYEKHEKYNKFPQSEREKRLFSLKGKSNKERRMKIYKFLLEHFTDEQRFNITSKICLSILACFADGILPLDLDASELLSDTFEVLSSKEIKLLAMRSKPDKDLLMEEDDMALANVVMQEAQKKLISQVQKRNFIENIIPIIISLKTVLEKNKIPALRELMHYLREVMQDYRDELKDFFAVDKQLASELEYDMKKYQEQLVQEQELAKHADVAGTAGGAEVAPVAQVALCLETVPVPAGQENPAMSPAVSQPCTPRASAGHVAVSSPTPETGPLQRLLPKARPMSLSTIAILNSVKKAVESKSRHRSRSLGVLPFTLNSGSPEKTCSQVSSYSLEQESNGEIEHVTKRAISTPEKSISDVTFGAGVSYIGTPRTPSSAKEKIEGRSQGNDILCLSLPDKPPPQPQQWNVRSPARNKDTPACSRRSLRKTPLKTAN
Sequence of UniProt Q9Y639 (Q9Y639 whole entry, looked up): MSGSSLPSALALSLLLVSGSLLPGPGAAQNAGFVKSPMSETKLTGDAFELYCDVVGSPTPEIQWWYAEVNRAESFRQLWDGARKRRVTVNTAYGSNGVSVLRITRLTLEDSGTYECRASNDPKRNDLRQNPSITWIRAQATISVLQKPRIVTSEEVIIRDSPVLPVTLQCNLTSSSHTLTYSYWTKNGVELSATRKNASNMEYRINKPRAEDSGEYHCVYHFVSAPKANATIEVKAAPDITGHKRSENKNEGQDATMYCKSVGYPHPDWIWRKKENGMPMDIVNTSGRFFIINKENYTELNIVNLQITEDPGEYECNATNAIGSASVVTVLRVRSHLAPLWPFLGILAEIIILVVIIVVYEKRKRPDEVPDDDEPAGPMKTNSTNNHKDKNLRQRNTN
Sequence of UniProt Q9NQR4 (Q9NQR4 whole entry, looked up): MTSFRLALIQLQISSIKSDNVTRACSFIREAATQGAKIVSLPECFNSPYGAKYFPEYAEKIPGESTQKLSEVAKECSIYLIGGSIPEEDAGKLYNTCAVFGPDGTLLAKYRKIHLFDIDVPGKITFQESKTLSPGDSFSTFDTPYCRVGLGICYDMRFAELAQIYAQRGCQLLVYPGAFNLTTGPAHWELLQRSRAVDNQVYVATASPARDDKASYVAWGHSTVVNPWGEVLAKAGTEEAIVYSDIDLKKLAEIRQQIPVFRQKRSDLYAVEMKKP
Sequence of UniProt Q96DH6 (Q96DH6 whole entry, looked up): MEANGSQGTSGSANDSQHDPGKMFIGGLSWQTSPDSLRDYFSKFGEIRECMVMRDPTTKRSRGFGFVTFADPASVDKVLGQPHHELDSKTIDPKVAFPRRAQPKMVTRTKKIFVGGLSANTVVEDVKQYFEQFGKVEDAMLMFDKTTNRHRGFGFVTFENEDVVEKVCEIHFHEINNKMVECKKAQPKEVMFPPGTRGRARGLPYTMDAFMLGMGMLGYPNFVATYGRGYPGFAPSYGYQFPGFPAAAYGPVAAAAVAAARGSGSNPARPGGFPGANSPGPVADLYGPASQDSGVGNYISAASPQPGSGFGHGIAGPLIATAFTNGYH

Row | Target | log2 fold change [1] | log2 fold change [2] | log2 fold change [3] | log2 fold change [4] | log2 fold change [5] | log2 fold change [6] | log2 fold change [7] | log2 fold change [8] | log2 fold change [9] | log2 fold change [10] | log2 fold change [11] | log2 fold change [12] | log2 fold change [13] | log2 fold change [14] | log2 fold change [15] | log2 fold change [16] | log2 fold change [17] | log2 fold change [18] | log2 fold change [19] | log2 fold change [20]
1 | NCAPD3 (UniProt P42695) | 0.023 | 0.021 | -0.012 | 0.006 | -0.003 | 0.012 | -0.043 | -0.004 | 0.042 | 0.03 | 0.001 | -0.017 | 0.043 | -0.019 | -0.008 | 0.007 | -0.024 | -0.012 | 0.036 | -0.012
2 | MYCBP2 (UniProt O75592) | 0.01 | 0 | 0.031 | 0.008 | -0.008 | 0.031 | -0.023 | 0.004 | 0.03 | 0.022 | 0.014 | -0.027 | 0.033 | -0.085 | 0.014 | 0.016 | -0.028 | 0.028 | 0.036 | -0.033
3 | MRPS18A isoform 2 (UniProt Q9NVS2) | 0.024 | -0.038 | 0.038 | 0.112 | -0.035 | -0.053 | -0.013 | 0.009 | 0.004 | 0.015 | -0.015 | 0.006 | -0.015 | -0.002 | -0.046 | 0.034 | -0.131 | 0.016 | 0.043 | -0.003
4 | NSL1 (UniProt Q96IY1) | 0.01 | -0.004 | 0.015 | -0.001 | -0.002 | 0.01 | 0.077 | 0.001 | -0.015 | 0.026 | -0.019 | -0.002 | 0.003 | -0.052 | 0.011 | -0.066 | 0.023 | 0.009 | 0.008 | 0.036
5 | MT-ND1 (UniProt P03886) | -0.061 | -0.227 | -0.14 | 0.055 | -0.036 | -0.005 | 0.061 | -0.038 | 0.02 | 0.004 | 0.032 | -0.006 | 0.061 | -0.101 | -0.052 | 0.056 | -0.007 | 0.055 | -0.005 | 0.088
6 | NIT2 (UniProt Q9NQR4) | -0.048 | 0.001 | 0.014 | 0.009 | 0.007 | -0.03 | 0.032 | -0.006 | 0.015 | 0.067 | 0.026 | 0.014 | -0.038 | -0.041 | 0.014 | 0.017 | 0.014 | 0.017 | 0.019 | 0
7 | NT5DC2 isoform 2 (UniProt Q9H857) | 0.027 | 0.008 | 0.068 | 0.03 | 0.505 (active) | -0.059 | 0.04 | -0.015 | 0.036 | 0.002 | 0 | -0.066 | -0.015 | -0.026 | 0 | -0.002 | -0.015 | 0.008 | 0.04 | -0.025
8 | OSGEP (UniProt Q9NPF4) | 0.012 | -0.002 | 0.041 | -0.148 | -0.236 (active) | 0.008 | -0.058 | 0.009 | -0.028 | -0.022 | -0.009 | 0.02 | 0.022 | -0.03 | -0.003 | 0 | 0.001 | 0.012 | -0.057 | -0.002
9 | OTC (UniProt P00480) | 0.09 | 0.138 | -0.096 | -0.121 | -0.049 | -0.074 | -0.069 | -0.074 | -0.095 | 0.125 | -0.089 | 0.001 | 0.065 | -0.18 | 0.017 | -0.055 | 0.065 | 0.156 | -0.034 | -0.004
10 | NBN (UniProt O60934) | -0.026 | 0.068 | 0.051 | -0.004 | -0.024 | 0.013 | -0.044 | -0.005 | 0.013 | 0.007 | 0.016 | -0.003 | 0.014 | 0.01 | -0.016 | -0.007 | -0.015 | -0.021 | 0.022 | -0.016
11 | NCAPG (UniProt Q9BPX3) | -0.008 | -0.018 | -0.004 | -0.01 | -0.007 | 0.006 | -0.026 | 0.002 | 0.013 | -0.011 | 0.006 | 0.015 | 0.027 | -0.015 | -0.026 | -0.009 | -0.02 | 0.014 | 0.018 | 0.024
12 | NPTN (UniProt Q9Y639) | -0.047 | -0.02 | -0.056 | -0.421 (active) | 0.008 | 0.048 | 0.17 | -0.003 | 0.007 | 0.064 | 0.069 | 0.026 | 0.042 | -0.009 | 0.007 | -0.02 | -0.015 | 0.038 | 0.004 | -0.046
13 | NOSTRIN (UniProt Q8IVI9) | -0.031 | 0.032 | 0.132 | 0.072 | -0.008 | -0.013 | 0.07 | -0.055 | -0.065 | 0.001 | 0.025 | -0.009 | 0.012 | -0.041 | -0.125 | -0.032 | -0.039 | -0.019 | 0.088 | 0.012
14 | MSI2 (UniProt Q96DH6) | -0.04 | -0.277 | 0.035 | -0.047 | 0.084 | -0.034 | -0.011 | 0.03 | 0.027 | 0.057 | 0.044 | -0.024 | 0.032 | -0.039 | 0.015 | -0.029 | 0.009 | -0.315 (active) | 0.03 | 0.054
15 | PAXBP1 (UniProt Q9Y5B6) | 0.019 | -0.035 | 0.025 | -0.01 | 0.018 | 0.026 | -0.04 | -0.022 | 0.029 | 0.013 | -0.004 | 0.019 | 0.027 | -0.015 | 0.006 | -0.024 | 0.007 | -0.007 | 0.077 | 0.032
16 | NUDT4 isoform 2 (UniProt Q9NZJ9) | 0.023 | 0.015 | 0.05 | -0.048 | 0.015 | -0.007 | -0.005 | -0.069 | 0.032 | -0.006 | -0.006 | 0.002 | 0.035 | -0.044 | -0.006 | 0.016 | -0.054 | 0.034 | 0.024 | -0.024
